Screening data deposited in PubChem by National Center for Advancing Translational Sciences (NCATS).
HEK293 tox: cytotoxic compounds in HEK 293 cells | HEK 293 viability, ATP luminescence (CellTiter-Glo), 48-72 h | Potency, µM (top dose mostly 115 µM), for inactives: top-dose activity change, negative = cytotoxicity, hits mostly inhibitors | 94,000 compounds, 6.6% hits; note: nearly all actives have a fitted effect of over 60% in size
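HEK 293 cells seeded at 250 cells/well were exposed to compound for 48 or 72 hr at 37 degree Celsius. Viability taken as ATP content by CellTiter-Glo luminescence.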
3T3 cytotox: cytotoxic compounds in NIH 3T3 cells | NIH 3T3 viability, CellTiter-Glo ATP luminescence, 48-72 h | Potency, µM (highest dose often 96.7 µM), for the others: at the top dose activity change, negative = cytotoxicity, hits mostly inhibitors | 94,000 compounds, 4.3% hits | AID 1345082; note: nearly all actives have a fitted effect of over 55% in size
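ATP-dependent luminescence (CellTiter-Glo) served as the viability signal for NIH 3T3 cells treated with compound for 48 or 72 hr at 37 °C.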
Luciferase inh: inhibitors of firefly (Photinus pyralis) luciferase | P08659 | purified P. pyralis luciferase, luminescence, biochemical | Potency, µM (highest dose often 115 µM), hits mostly inhibitors | 76,000 compounds, 2.5% hits; note: nearly all actives have a fitted effect of over 65% in size
Target sequence (P08659 whole entry, looked up): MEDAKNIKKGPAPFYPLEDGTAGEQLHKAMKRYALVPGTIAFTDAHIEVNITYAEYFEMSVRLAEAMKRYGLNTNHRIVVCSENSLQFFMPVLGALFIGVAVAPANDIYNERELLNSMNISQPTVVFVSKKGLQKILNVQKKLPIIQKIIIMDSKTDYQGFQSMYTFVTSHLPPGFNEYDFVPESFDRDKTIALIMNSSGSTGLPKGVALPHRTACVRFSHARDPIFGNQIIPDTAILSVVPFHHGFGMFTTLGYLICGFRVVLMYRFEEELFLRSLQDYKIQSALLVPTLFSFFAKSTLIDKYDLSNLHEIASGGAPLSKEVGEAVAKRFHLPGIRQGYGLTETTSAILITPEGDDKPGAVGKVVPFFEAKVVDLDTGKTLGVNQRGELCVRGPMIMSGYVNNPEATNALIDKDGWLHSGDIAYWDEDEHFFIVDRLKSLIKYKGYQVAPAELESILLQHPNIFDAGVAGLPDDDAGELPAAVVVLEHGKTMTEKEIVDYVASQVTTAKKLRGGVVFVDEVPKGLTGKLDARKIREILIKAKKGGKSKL
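FLuc 10nM, D-luciferin 10uM, ATP 10uM, Mg acetate 10mM, Tris acetate pH 7.5, Tween/BSA; cpd qHTS; enzyme added last; CCD luminescence.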
hNpr1 antagonist: antagonists of human natriuretic peptide receptor Npr1; HEK293 hNpr1 GloSensor cGMP, ANP-stimulated luminescence; Potency, µM (doses to about 46.3 µM), for inactives: at the top dose activity change, negative = inhibition, usual class: inhibitors; 76,000 compounds, 1.6% hits; calls by dose curve; note: nearly all actives have a fitted effect of over 60% in size
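HEK293 cells stably expressing human Npr1 and cGMP GloSensor pGS-40F, loaded 2 h with 2% GloSensor reagent, given compound 30 min at room temperature. Luminescence read before and 20 min after 0.1 nM hNppA.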
Active calls of the source: *; i = inactive; ? = inconclusive; nt = no result given; [ ] = remark or other dose. This is a sample that favours compounds with a hit; in the whole collection about 11% have one here. Unless noted, calls come from the whole dose curve; as a rule, active = well fitted curve in the direction sought with a large enough effect; inconclusive = small, poorly fitted or top-dose-only effect, or another doubt; inactive = no such curve, though single readings can be large; an effect the other way counts as inactive or inconclusive. % is set by controls: 0 for no effect and ±100 for the full control effect; potency is the fitted concentration of half-maximal effect.

SMILES | HEK293 tox | 3T3 cytotox | Luciferase inh | hNpr1 antagonist
Cc1oc(C(O)c2cncnc2)nc1C(=O)Nc1ccc2c(c1)NC(=O)CO2 (stereo not given) | -11%[172 µM] | ? | i | -1%[70.6 µM]
CC(=O)N1CC2(CCCN(Cc3ccccn3)C2)Cc2ccccc21 (stereo not given) | -18% | -10% | nt | nt
CNC(=O)c1cc(C2CC2)nc2c1c(C1CCN(C(=O)Cc3ccccn3)CC1)nn2C | 1% | i | nt | nt
O=C(CCc1ccc(CC2CCN(Cc3c[nH]c4ccccc34)CC2)cc1)N1CCCC1 | 35µM* | 32µM* | nt | nt
OCCOc1ccc(CN(CCN2CCCCC2)CC2CCCN(C3CCCC3)C2)cc1 (stereo not given) | ? | ? | i | 4%
O=C(NC1CCNCC1)c1cc(C2CC2)nc2c1c(C1CCCN1)nn2-c1ccccc1 (stereo not given) | 45µM* | 22µM* | nt | nt
O=C(c1nc2c(o1)CCN(Cc1ccc3c(c1)CCO3)CC2)N1CCOCC1 | ? | -28%[138 µM] | i | -1%[70.6 µM]
Cc1ccc(C(=O)N2CCC(C(=O)N3CCC(c4nc5ncccc5[nH]4)CC3)CC2)cc1 | 2% | -6% | nt | nt
C[C@]12CC[C@H](O)CC1=CCN(Cc1cccc(OC(F)(F)F)c1)C2 | ? | -25% | nt | nt
O=C(NC1CCCC1)N1CCCC(C(=O)N2CCCC2c2nc3ccncc3[nH]2)C1 (stereo not given) | 3% | -9% | nt | nt
COCCNC(=O)CNC(=O)c1cccc(-c2ccc(SC)cc2)c1 | ? | -25% | nt | nt
COC(=O)CNC(=O)c1cc(-c2ccsc2)c2nncn2n1 | 1%[172 µM] | -27%[138 µM] | nt | nt
Cc1oc(-c2cccc(Oc3ccccc3)c2)nc1CN1CC[C@H](N(C)C)C1 | ? | 79µM* | i | 11%
COc1cccc(C(=O)N2CCN(c3nccc(Nc4ccccc4Cl)n3)CC2)c1 | 35µM* | ? | nt | nt
CC(C)CCNC[C@H]1O[C@H](Cc2cc(-c3ccc(F)cc3)on2)CC[C@@H]1O | 89µM* | 50µM* | ? | ?
Cc1nn2c(c1-c1ccccc1Oc1ccccc1)N(C(=O)c1ccccc1)CCC2 | 56µM* | 45µM* | i | -25%[70.6 µM]
OC1CCC(NCc2ccc(-c3cnc4c(OCc5ccccc5)nccn34)cc2)CC1 (stereo not given) | 50µM* | 22µM* | i | 4%[70.6 µM]
COc1ccccc1C(=O)N1CC(Oc2cccc(-c3nc(-c4ccccc4)no3)c2)C1 | 45µM* | 32µM* | 7.9µM* | -10%
CCC(C(=O)N1CCC2(CC1)C(=O)N(CC(=O)NCC(C)C)CN2c1ccccc1)c1ccccc1 (stereo not given) | ? | ? | i | -10%
COc1ccc2c(c1)c(CN1C[C@@H](C(N)=O)[C@H](c3nc(C)no3)C1)cn2C(C)C | ? | ? | i | 0%
COc1ccc(CC(=O)N2CCN(c3nccc(Nc4ccc(OC)cc4)n3)CC2)cc1 | ? | -20% | nt | nt
CNC(=O)C1CCCN1Cc1cccc(-c2ccc(C)c(Cl)c2)c1 (stereo not given) | 25µM* | 35µM* | nt | nt
CC1=C[C@@H](CNC(=O)Cn2cnnn2)[C@H](C(C)C)C[C@H]1Cc1nc2ccc(C)cc2[nH]1 | 89µM* | ? | i | -23%[70.6 µM]
CC(=O)Nc1cccc(-c2cc3c(ccn3C)c(C(=O)NCc3cccnc3)n2)c1 | ? | 25µM* | i | -21%[70.6 µM]
Cc1sc2ccn(C)c(=O)c2c1C(=O)N1CCN(c2ccc(Cl)cc2)CC1 | 79µM* | -15% | i | -11%
SMILES | HEK293 tox | 3T3 cytotox | Luciferase inh | hNpr1 antagonist
Cc1cc(F)cc(CN2CCc3nc(C(=O)Nc4ccccc4)oc3CC2)c1 | ? | 25µM* | 22µM* | 13µM*
CC1=C(C(=O)Nc2ccccc2)C(c2cc(C)ccc2C)N2C(CC(=O)N3CCCC3)=CSC2=N1 (stereo not given) | 32µM* | ? | i | ?
O=C1[C@@H]2C[C@@H](O)CN2C2(CN(Cc3cccc(OC(F)(F)F)c3)C2)C(=O)N1Cc1ccccc1F | -22% | -26% | i | 4%
CC1=C[C@@H](CNS(C)(=O)=O)[C@H](C(C)C)C[C@H]1Cc1nc2ccc(Cl)cc2[nH]1 | 100µM* | ? | i | ?
Cn1nc(-c2nncn2CC2CC2)c2c1CCN(C(=O)c1ccncc1)C2 | 4% | -3% | i | -3%
O=C(Cc1ccc(F)cc1)NC1CCCN(c2ccc3nnc(C4CC4)n3n2)C1 (stereo not given) | -3% | -29% | nt | nt
O=C(NCCc1ccccc1F)c1ccc2nc(-c3cccnc3Cl)oc2c1 | 40µM* | -26% | nt | nt
O=C(CCCc1ccccc1)N1CCC2(CC1)CC(CO)N(C(=O)c1ccccc1)C2 (stereo not given) | ? | -30% | nt | nt
COc1ccccc1-c1ccc(CN2CCCCC2C(=O)N2CCOCC2)cc1 (stereo not given) | ? | -38% | nt | nt
Cc1noc(C)c1[S+](=O)([O-])N1CCCC(c2nn(-c3ccccn3)c(=O)[nH]2)C1 (stereo not given) | 3% | -13% | nt | nt
COc1ccc(-c2cnc3[nH]cc(CC(=O)N4CCNC(=O)C4)c3c2)cc1 | -11%[172 µM] | ? | i | -15%[70.6 µM]
COCCN[C@@H]1C[C@@H]2c3[nH]c4ccccc4c3C[C@@H](C(=O)OC)N2[C@H](c2cccc(OC)c2)C1 | 22µM* | ? | i | ?
O=C(Cc1cccs1)N1CCCCCC1c1nnc(-c2ccccc2)o1 (stereo not given) | ? | -16% | nt | nt
Cc1ccc(CC(=O)NC2CCN(c3cc(-c4cccs4)[nH]n3)C2)cc1 (stereo not given) | ? | ? | i | -23%
CC(C)C[C@@H]1N[C@H](C(=O)NCCN(C)C)Cc2cn(Cc3ccncc3)c3cccc1c23 | 40µM* | 28µM* | i | 1%[70.6 µM]
O=C(NCc1ccc(F)c(F)c1)c1ccc2nc(-c3ccncc3)oc2c1 | ? | -25% | nt | nt
CC(C)CNC(=O)C(C)(C)Oc1nn(CC2CC2)c2ccc(CN3CCCC3)cc12 | ? | ? | i | 3%[70.6 µM]
CCC1(CC)CC1C(=O)N1CCc2onc(-c3cccc(F)c3)c2C1 (stereo not given) | 45µM* | ? | i | -26%
COc1ccc(OCc2cc(C(=O)NCCc3nc(C)c(C)s3)no2)c(Cl)c1 | 32µM* | ? | ? | 0%
COC(=O)[C@@H]1Cc2c([nH]c3ccccc23)[C@H]2C[C@@H](NCc3cccs3)C[C@@H](c3ccc(F)cc3)N21 | ? | 79µM* | i | 0%
O=C(NCCc1ccccc1)c1cc2n(n1)CC(c1ccc3c(c1)OCO3)OC2 (stereo not given) | ? | ? | i | ?
COc1cccc(-c2ncc3c(n2)OCCN(CC2CC2)C3=O)c1OC | -27%[172 µM] | 89µM* | i | 3%[70.6 µM]
O=C(Cc1c[nH]c2ncc(-c3cn[nH]c3)cc12)NCc1cccnc1 | -13%[172 µM] | ? | i | -4%[70.6 µM]
O=C(Nc1cccc(Cl)c1)c1nc2cccnc2n(Cc2ccccc2)c1=O | ? | -1% | nt | nt
COc1ccc(NC(=O)CN2C(=O)NC3(CCC(C(C)(C)C)CC3)C2=O)c(OC)c1 (stereo not given) | 35µM* | ? | i | 0%
